Values joined by “and” are separate entries in the source; they are usually repeats but may differ in a detail not shown here. Equal entries are not always repeated. For part of these data: Entries with a potency or affinity are not part of this list. Active and inactive are the calls of the source.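 Rule for the calls, unless noted: active = compounds whose cell count with miR-34 switched on is under 0.7 times the count with it off; inactive = the rest.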
What was measured:
[1] = EMT-state selective cytotoxicity in co-culture – imaging, PC-3E GFP, TEM4-18 mCherry, primary screen (AID 1345086;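 active = compounds killing one labelled cell type while sparing the other, by normalised counts and ratio limits, not self-fluorescent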;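 for all read-outs here: cells exposed to compound for 72 h before imaging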;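 for red/green cell ratio (normalised): normalised mesenchymal count divided by normalised epithelial count so high means epithelial killing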); conditions: PC-3E GFP / TEM4-18 mCherry co-culture, imaging cell counts, at 1 µM; for red/green cell ratio (normalised): actives lie on both sides, counts scaled to control wells, 1 = unselective
[2] = viability loss with induced miR-34 in A549 – imaging, A549 dox-inducible miR-34, nuclei and caspase counts, primary screen (AID 1347080); conditions: A549 miR-34 inducible, Hoechst nuclei count, 48 h
[3] = MELAS cybrid and Rieske KO viability enhancers – cell-based, MELAS cybrids, Rieske KO mouse fibroblasts, CellTiter-Glo, primary screen (AID 1508586;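 active = mean z-score across replicates of 1.96 or higher in either the MELAS or the Rieske mutant cell line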;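 note: z relative to plate mean and SD of compound and empty wells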); conditions: low glucose
[4] = galactose survival enhancers in mitochondrial complex I cybrids – cell-based, galactose medium, ATP luminescence, primary screen (AID 1645843;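 active = z-score of at least 1.8 in each of two replicates, scored against plate mean and spread of sample wells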;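 note: positive z means more ATP and so rescue of galactose-driven cybrid death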); conditions: complex I mutant cybrid cells, 72 h, stronger effect = higher value
[5] = P. berghei load reduction in hepatocytes – cell-based, HepG2, luciferase luminescence, HepG2 viability, primary screen (AID 624349; in the data active = parasite load remaining mostly below about 12%, no sharp cut-off; inactive = mostly above about 10%;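 note: 100% = mean of DMSO negative control wells on the same plate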); conditions: P. berghei liver stage in HepG2, luciferase luminescence, concentration not given here; parasite load remaining: stronger effect = lower value; viability: measured here: HepG2 viability without parasites
[6] = compounds altering viability of human ES cells (AID 493140; call rule not given here;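 note: cells exposed to compounds for four days before counting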); conditions: human embryonic stem cell survival screen; stronger effect = higher value
[7] = target: NAD(+) hydrolase SARM1 (Homo sapiens) (UniProt Q6SZW1); assay: blocking NAD cleavage by SARM1 SAM-TIR – cell lysate, NAD-Glo luminescence (AID 1508614;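 active = compound whose remaining NAD level is above about 45 nM, limit read from the data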;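 note: higher remaining NAD means stronger inhibition of SARM1 NADase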); conditions: SAM-TIR HEK293T lysate NADase, at 1 µM, stronger effect = higher value
Sequence of NAD(+) hydrolase SARM1 (Homo sapiens) (Q6SZW1 whole entry, looked up, the tested form may be a part): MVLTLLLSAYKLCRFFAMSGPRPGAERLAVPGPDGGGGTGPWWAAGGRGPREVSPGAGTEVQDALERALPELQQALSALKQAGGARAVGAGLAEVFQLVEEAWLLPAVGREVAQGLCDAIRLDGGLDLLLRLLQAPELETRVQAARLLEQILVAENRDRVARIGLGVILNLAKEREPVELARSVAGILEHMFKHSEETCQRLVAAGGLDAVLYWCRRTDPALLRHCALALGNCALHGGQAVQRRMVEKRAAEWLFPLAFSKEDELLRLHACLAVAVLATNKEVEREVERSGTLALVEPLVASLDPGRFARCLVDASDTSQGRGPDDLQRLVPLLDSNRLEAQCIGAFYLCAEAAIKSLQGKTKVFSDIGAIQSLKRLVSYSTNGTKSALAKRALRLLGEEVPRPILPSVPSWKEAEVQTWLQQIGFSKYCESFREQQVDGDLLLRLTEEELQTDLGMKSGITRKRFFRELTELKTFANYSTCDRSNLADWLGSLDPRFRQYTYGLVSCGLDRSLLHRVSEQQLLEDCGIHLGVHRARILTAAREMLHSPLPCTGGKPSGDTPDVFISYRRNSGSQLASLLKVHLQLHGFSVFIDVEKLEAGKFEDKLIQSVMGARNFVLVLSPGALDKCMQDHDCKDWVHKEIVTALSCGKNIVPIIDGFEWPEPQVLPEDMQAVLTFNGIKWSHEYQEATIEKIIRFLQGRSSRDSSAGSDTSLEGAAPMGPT

[8] = target: Mitogen-activated protein kinase 7 (Homo sapiens) (UniProt Q13164); assay: Gal4-ERK5 driven luciferase induction – cell-based, HTS, primary screen (AID 1508626;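 active = luciferase signal above three times the same-plate solvent-only control wells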;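 note: luciferase driven by Gal4-ERK5 fusion binding five Gal4 sites before minimal TATA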); conditions: HeLa Gal4-ERK5 transactivation, 18 h, at 5 µM, stronger effect = higher value
Sequence of Mitogen-activated protein kinase 7 (Homo sapiens) (Q13164 whole entry, looked up, the tested form may be a part): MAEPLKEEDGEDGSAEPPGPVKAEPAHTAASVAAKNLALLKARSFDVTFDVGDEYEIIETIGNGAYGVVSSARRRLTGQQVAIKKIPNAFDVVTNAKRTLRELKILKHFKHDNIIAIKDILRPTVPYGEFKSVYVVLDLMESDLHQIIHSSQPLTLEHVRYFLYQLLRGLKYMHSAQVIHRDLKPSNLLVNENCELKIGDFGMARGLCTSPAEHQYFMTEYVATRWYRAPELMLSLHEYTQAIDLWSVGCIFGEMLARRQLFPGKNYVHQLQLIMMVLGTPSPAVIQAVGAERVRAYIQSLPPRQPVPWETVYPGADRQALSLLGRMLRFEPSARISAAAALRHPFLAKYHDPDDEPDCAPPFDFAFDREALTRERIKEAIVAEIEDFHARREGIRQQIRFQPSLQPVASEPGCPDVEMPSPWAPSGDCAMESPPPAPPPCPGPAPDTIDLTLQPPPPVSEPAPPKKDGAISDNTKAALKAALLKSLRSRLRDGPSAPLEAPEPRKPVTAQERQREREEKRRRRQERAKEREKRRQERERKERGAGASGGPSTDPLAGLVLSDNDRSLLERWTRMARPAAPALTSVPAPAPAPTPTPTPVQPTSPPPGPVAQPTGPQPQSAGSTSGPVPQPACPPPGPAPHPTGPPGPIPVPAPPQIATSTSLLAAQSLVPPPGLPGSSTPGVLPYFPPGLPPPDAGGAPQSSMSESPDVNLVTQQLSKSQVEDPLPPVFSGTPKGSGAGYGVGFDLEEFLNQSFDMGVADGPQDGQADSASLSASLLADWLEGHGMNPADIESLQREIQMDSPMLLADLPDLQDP

[9] = blockers of polyQ-driven CASP3 activation – cell-based (AID 1583); conditions: polyglutamine-induced caspase-3 activation, cell assay; stronger effect = higher value;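 tested at 10 µM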
[10] = yeast 75Q aggregation reduction – 75Q-TubU reporter (AID 1593); conditions: Yeast 75Q polyglutamine aggregation reporter
[11] = restoration of touch response, mutant HTT neurons – whole organism, C. elegans mechanosensory neurons, N-terminal huntingtin (AID 1599); conditions: C. elegans polyQ-huntingtin mechanosensory neurons, stronger effect = higher value
[12] = blockers of cytochrome c efflux from mitochondria – biochemical, purified mitochondria (AID 1603); conditions: stronger effect = lower value;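 note: mouse liver mitochondria challenged with calcium chloride; signal normalized to the plate average as 100%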
[13] = polyglutamine aggregate formation blockers (AID 1604); conditions: polyglutamine-induced protein aggregation inhibition assay; stronger effect = higher value; tested at 2.5 µM
[14] = glutamate transport activators, MN-1 cells, MN-1 cell line (AID 1612); conditions: MN-1 motor neuron cells, stronger effect = higher value;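 note: tested at 1 µM final; 0% = mean of DMSO vehicle wells on each plate; positive means more glutamate uptake than control and negative means less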
[15] = 75Q-TubH aggregate inhibition, S. cerevisiae, yeast (AID 1616); conditions: S. cerevisiae 75Q-TubH polyglutamine aggregation suppression; stronger effect = higher value
[16] = measured here: epithelial PC-3E GFP cell survival
[17] = measured here: mesenchymal TEM4-18 mCherry cell survival
[18] = stronger effect = lower value, cell number ratio, induced over uninduced
[19] = measured here: relative caspase fold change +Dox/-Dox
[20] = measured here: total cells with miR-34 induction, stronger effect = lower value
[21] = measured here: total cells without miR-34 induction
[22] = MELAS cybrid survival, CellTiter-Glo 48 h, stronger effect = higher value
[23] = Rieske KO mouse fibroblast survival, CellTiter-Glo 72 h

NC(=O)C(c1ccccc1)(c1ccccc1)C1CCN(CCc2ccc3c(c2)CCO3)C1 (configuration not stated)
red/green cell ratio (normalised) [1]: 1.14 (inactive)
normalised cell number [1, 16]: 1.01
normalised cell number [1, 17]: 1.15
fold change [2, 18]: 0.961 (inactive) and 0.867 (inactive) and 0.884 (inactive)
fold change [2, 19]: 1.17 and 0.544 and 0.774
cell count [2, 20]: 7990 and 7300 and 7280
cell count [2, 21]: 8310 and 8420 and 8230
z-score [3, 22]: 0.59 (inactive) and -0.239 (inactive)
z-score [3, 23]: 0.395 and -0.187
z-score [4]: -0.58 (inactive)

CC1(O)CCOC(=O)C1 (configuration not stated)
parasite load remaining [5]: 86.9% (inactive)
viability [5]: 107%
red/green cell ratio (normalised) [1]: 1.07 (inactive)
normalised cell number [1, 16]: 0.95
normalised cell number [1, 17]: 1.02
fold change [2, 18]: 0.969 (inactive)
fold change [2, 19]: 0.886
cell count [2, 20]: 8270
cell count [2, 21]: 8540
z-score [3, 22]: -0.827 (inactive)
z-score [3, 23]: -0.633

Cc1c(C)c2c(c(C)c1O)CCC(C)(C(=O)O)O2 (configuration not stated)
survival [6]: 0.667 (inactive)
parasite load remaining [5]: 201% (inactive) and 66.3% (inactive)
viability [5]: 117% and 76.7%
red/green cell ratio (normalised) [1]: 0.84 (inactive)
normalised cell number [1, 16]: 1.17
normalised cell number [1, 17]: 0.98
fold change [2, 18]: 0.854 (inactive)
fold change [2, 19]: 1.44
cell count [2, 20]: 8370
cell count [2, 21]: 9800
z-score [3, 22]: -0.259 (inactive)
z-score [3, 23]: -0.0183

O=C1C2CC3CC1CC(O)(C3)C2
red/green cell ratio (normalised) [1]: 0.85 (inactive)
normalised cell number [1, 16]: 1.16
normalised cell number [1, 17]: 0.99
fold change [2, 18]: 0.951 (inactive)
fold change [2, 19]: 0.928
cell count [2, 20]: 9100
cell count [2, 21]: 9570
remaining NAD [7]: 10 nM (inactive)

CC(=O)Oc1cccc(C)c1
red/green cell ratio (normalised) [1]: 1.03 (inactive)
normalised cell number [1, 16]: 0.86
normalised cell number [1, 17]: 0.89
fold change [2, 18]: 0.912 (inactive)
fold change [2, 19]: 1.13
cell count [2, 20]: 8300
cell count [2, 21]: 9090
remaining NAD [7]: 10 nM (inactive)

Nc1ccccc1S(N)(=O)=O
survival [6]: 5.17 (inactive)
parasite load remaining [5]: 63.3% (inactive)
viability [5]: 93.8%
red/green cell ratio (normalised) [1]: 0.77 (inactive)
normalised cell number [1, 16]: 1.18
normalised cell number [1, 17]: 0.91
fold change [2, 18]: 0.888 (inactive)
fold change [2, 19]: 1.35
cell count [2, 20]: 9840
cell count [2, 21]: 11100
z-score [3, 22]: 0.695 (inactive)
z-score [3, 23]: -0.362

NC1CCN(c2c(F)cc3c(=O)c(C(=O)O)cn(C4CC4)c3c2Cl)C1 (configuration not stated)
parasite load remaining [5]: 12.5% (inactive)
viability [5]: 73%
red/green cell ratio (normalised) [1]: 1.1 (inactive) and 0.63 (inactive)
normalised cell number [1, 16]: 1 and 1.34
normalised cell number [1, 17]: 1.09 and 0.84
fold change [2, 18]: 0.917 (inactive) and 0.881 (inactive)
fold change [2, 19]: 1.1 and 1.36
cell count [2, 20]: 7910 and 9140
cell count [2, 21]: 8620 and 10400
z-score [3, 22]: 0.53 (inactive) and 0.358 (inactive)
z-score [3, 23]: -0.371 and 0.0233
remaining NAD [7]: 10 nM (inactive)
z-score [4]: 0.72 (inactive)

O=C(O)Cc1cc(I)c(Oc2ccc(O)c(I)c2)c(I)c1
survival [6]: 18.8 (inactive)
parasite load remaining [5]: 35.5% (inactive) and 118% (inactive)
viability [5]: 46% and 91.7%
red/green cell ratio (normalised) [1]: 0.98 (inactive)
normalised cell number [1, 16]: 1.1
normalised cell number [1, 17]: 1.08
fold change [2, 18]: 1.03 (inactive) and 0.918 (inactive) and 0.892 (inactive)
fold change [2, 19]: 0.599 and 1.29 and 1.64
cell count [2, 20]: 7190 and 8760 and 9000
cell count [2, 21]: 6990 and 9530 and 10100
z-score [3, 22]: -0.0879 and -3.89 (inactive)
z-score [3, 23]: 5.02 and -3.53
remaining NAD [7]: 10 nM (inactive)

C=CCOC(Cn1ccnc1)c1ccc(Cl)cc1Cl (configuration not stated)
survival [6]: 5.75 (inactive)
parasite load remaining [5]: 62.3% (inactive) and 49.7% (inactive)
viability [5]: 79.2% and 101%
red/green cell ratio (normalised) [1]: 1.13 (inactive)
normalised cell number [1, 16]: 1.28
normalised cell number [1, 17]: 1.45
fold change [2, 18]: 0.977 (inactive) and 1.23 (inactive)
fold change [2, 19]: 0.912 and 0.451
cell count [2, 20]: 7830 and 4360
cell count [2, 21]: 8020 and 3550
z-score [3, 22]: -0.315 (inactive)
z-score [3, 23]: -1.27
remaining NAD [7]: 10 nM (inactive)

CCC1(C)OC(=O)N(C)C1=O (configuration not stated)
red/green cell ratio (normalised) [1]: 0.84 (inactive)
normalised cell number [1, 16]: 1.08
normalised cell number [1, 17]: 0.91
fold change [2, 18]: 0.92 (inactive)
fold change [2, 19]: 0.865
cell count [2, 20]: 7860
cell count [2, 21]: 8540
remaining NAD [7]: 10 nM (inactive)
luciferase signal [8]: 16 AU (inactive)

O=C(CNC(=O)c1ccc(Cl)cc1)NO
parasite load remaining [5]: 45.5% (inactive)
viability [5]: 106%
red/green cell ratio (normalised) [1]: 0.95 (inactive)
normalised cell number [1, 16]: 1.13
normalised cell number [1, 17]: 1.08
fold change [2, 18]: 0.961 (inactive)
fold change [2, 19]: 3.28
cell count [2, 20]: 12100
cell count [2, 21]: 12600
remaining NAD [7]: 10 nM (inactive)
luciferase signal [8]: 60 AU (inactive)

C#C[C@]1(O)CCC2C3CCc4cc(O)ccc4C3CC[C@@]21C (some centres not stated)
inhibition [9]: 15.5%
score [10]: 0.67
rescue above control [11]: -11.3
cytochrome c release ratio [12]: 1.15
inhibition of aggregation [13]: 38.1%
glutamate uptake change [14]: -12.7%
aggregation suppression score [15]: 0.484
parasite load remaining [5]: 88.3% (inactive) and 66.4% (inactive)
viability [5]: 76.2% and 99.2%
red/green cell ratio (normalised) [1]: 0.98 (inactive)
normalised cell number [1, 16]: 1.1
normalised cell number [1, 17]: 1.07
fold change [2, 18]: 1.12 (inactive) and 1.01 (inactive)
fold change [2, 19]: 1.15 and 1.03
cell count [2, 20]: 5370 and 6100
cell count [2, 21]: 4780 and 6050
z-score [4]: -0.545 (inactive)

CC(C)(CO)C(O)C(=O)NCCCO (configuration not stated)
parasite load remaining [5]: 56.4% (inactive)
viability [5]: 105%
red/green cell ratio (normalised) [1]: 1.08 (inactive) and 0.9 (inactive)
normalised cell number [1, 16]: 1.14 and 1.02
normalised cell number [1, 17]: 1.23 and 0.92
fold change [2, 18]: 0.911 (inactive)
fold change [2, 19]: 4.72
cell count [2, 20]: 11800
cell count [2, 21]: 13000
luciferase signal [8]: 68 AU (inactive)

CC(=O)Nc1ccc(S(=O)(=O)c2ccc(NC(C)=O)cc2)cc1
parasite load remaining [5]: 52.4% (inactive)
viability [5]: 147%
red/green cell ratio (normalised) [1]: 0.78 (inactive)
normalised cell number [1, 16]: 1.22
normalised cell number [1, 17]: 0.95
fold change [2, 18]: 0.909 (inactive)
fold change [2, 19]: 4.36
cell count [2, 20]: 10600
cell count [2, 21]: 11700
remaining NAD [7]: 25 nM (inactive)
luciferase signal [8]: 44 AU (inactive)

FC(F)(F)C(Cl)Br (configuration not stated)
parasite load remaining [5]: 24% (inactive)
viability [5]: 94.8%
red/green cell ratio (normalised) [1]: 0.84 (inactive)
normalised cell number [1, 16]: 1.13
normalised cell number [1, 17]: 0.95
fold change [2, 18]: 0.974 (inactive)
fold change [2, 19]: 2.12
cell count [2, 20]: 12500
cell count [2, 21]: 12900
remaining NAD [7]: 10 nM (inactive)
luciferase signal [8]: 40 AU (inactive)

C[C@H]1CC2C3CCC4=CC(=O)C=C[C@]4(C)[C@@]3(F)[C@@H](O)C[C@]2(C)[C@@]1(O)C(=O)COP(=O)(O)O (some centres not stated)
red/green cell ratio (normalised) [1]: 1.28 (inactive)
normalised cell number [1, 16]: 1.37
normalised cell number [1, 17]: 1.75
fold change [2, 18]: 0.873 (inactive)
fold change [2, 19]: 1.02
cell count [2, 20]: 6310
cell count [2, 21]: 7220
luciferase signal [8]: 92 AU (inactive)

From PubChem BioAssay
